The values below come from PubChem BioAssay AID1981 (Southern Research Specialized Biocontainment Screening …, 2009).

Hit rate of the full screen: of about 2,200 compounds, about 480 (22%) were called active. No rule for the calls is given here. The list is a sample of the results. Entries with a potency or affinity are not part of this list.

The nature of the assay: S. Typhimurium GFP fluorescence dose response in modified counterscreen for PhoP regulon inhibitor project (AID 1981). Conditions: 4 h; series mostly up to 150 µM. A general note: A counterscreen serves to expose hits that act by an unwanted route or on another target.
Regarding `c1ccc2c(c1)ncn2CCCCOc1ccc2c(c1)CCC2`, the compound was called inactive.

In the case of `Cc1ncoc1C(=O)Nc1cccc(Cl)c1`, the call was inactive.

Turning to `CC1N(C)c2cc(NC(=O)c3ccco3)ccc2C1(C)C` (centres undefined), the compound was classed as inactive.

Consider `CSc1cccc(NC(=O)c2ccco2)c1`, for which the result was inactive.

Take `O=C(Nc1ccc2c(c1)oc1ccccc12)N1CCOCC1`: the call was inactive.

Consider `O=C(NCC(=O)N(c1cccnc1)C(C(=O)NCc1ccco1)c1ccccc1)c1ccco1` (centres undefined), for which the outcome was inactive.

Regarding `CC(=O)c1c(C)n([O-])c2cc(F)c(F)cc2[n+]1=O`, the result was inactive.

With `Cc1c(C(=O)Nc2cccc(Cl)c2)c2ccccn2c1CCc1ccncc1`, the compound was classed as inactive.

In the case of `CCOc1ccc(-c2nnc(SCc3nnc(-c4ccccc4)o3)n2-c2ccccc2F)cc1`, the compound was called inactive.

Consider `CCC(CC)NC(=O)COC(=O)c1ccc(OCC(=O)Nc2ccccc2OC)c(OC)c1`, for which the result was inactive.

`Cc1nn(-c2ccccc2)c(C)c1C(=O)OC/C(O)=C(\C#N)c1nc2ccccc2[nH]1`: the outcome was inactive.

In the case of `COC(=O)c1sc2nc(CSc3nc4ccc(C)cc4[nH]3)[nH]c(=O)c2c1C`, the compound was classed as inactive.

Consider `CCOCC(=O)Nc1ccc(F)c(F)c1`, for which the compound was called inactive.

In the case of `Nc1nc(N)nc(-c2ccccc2)n1`, the compound was classed as inactive.

As for `O=C(Nc1cccc(Cl)c1)Nc1ccc2c(c1)OCO2`, the outcome was inactive.

Take `N/C(=N/OC(=O)c1ccccc1Cl)c1ncc([N+](=O)[O-])s1`: the result was inactive.

For `O=C(NCCCc1ccccc1)Nc1cccc(Cl)c1`, the result was inactive.

For `CC(C)(C)c1ccc(NC(=O)COC(=O)c2ccc([N+](=O)[O-])s2)cc1`, the outcome was inactive.

Take `CCOC(=O)Nc1ccc(C)cc1C`: the result was inactive.

Consider `CCOC(=O)c1sc(-c2ccc(C(F)(F)F)cc2)nc1O`, for which the outcome was inactive.

Regarding `O=C(NNc1c2ccccc2nc2ccccc12)c1ccccc1O`, the outcome was inactive.

With `CC(C)c1ccc(NC(=O)N(CCc2nc3ccccc3[nH]2)C2CCCC2)cc1`, the call was inactive.

As to `Cc1ccc(CNC(=O)Nc2cccs2)cc1`, the call was inactive.

With `CCCc1cc(C(=O)NNC(=S)NC(C)c2ccccc2)cs1` (centres undefined), the compound was classed as inactive.

`Cc1noc(C)c1CSc1nc2ccccc2nc1NS(=O)(=O)c1ccc(Cl)cc1`: the outcome was inactive.

`COc1ccc(C(=O)NC(=S)NCc2ccc(-c3nc4ccccc4o3)cc2)cc1OC`: the result was inactive.

For the compound `O=C(O)CC(NC(=S)NCc1ccccc1)C(=O)O` (centres undefined), the outcome was inactive.

Take `Cc1cc(Nc2ccc(Cl)cc2)nc(N)n1`: the call was inactive.

For the compound `O=S(=O)(c1ccc(NC(=S)Nc2ccc3c(c2)OCO3)cc1)N1CCOCC1`, the call was inactive.

As for `O=S1(=O)C=CC(Nc2cccc(Cl)c2)C1` (centres undefined), the compound was called inactive.

`CC(C(=O)NC1CCS(=O)(=O)C1)N1C(=O)/C(=C/c2ccc(Cl)cc2)SC1=S` (centres undefined): the outcome was inactive.

For `CC1=C(C(=O)OCC2CCCO2)C(c2cccc(C(F)(F)F)c2)C2=C(CC(c3ccco3)CC2=O)N1` (centres undefined), the result was inactive.

As for `CN(CCNS(=O)(=O)c1ccc2c(c1)oc(=O)n2C)Cc1ccccc1`, the result was inactive.

In the case of `COc1ccc(-c2cnn3c(N)c(S(=O)(=O)C(C)(C)C)cnc23)cc1`, the compound was called inactive.

Turning to `C/C(=C\C(=O)c1cccnc1)Nc1ccc(O)cc1`, the compound was classed as inactive.

For `N/C(=N\OC(=O)COc1ccc(Cl)cc1)c1cccnc1`, the call was inactive.

As for `CC(=O)Nc1ccc(OC(=O)c2cccnc2)cc1`, the compound was classed as inactive.

For the compound `N/C(=N\OC(=O)Cc1ccc(Cl)cc1)c1cccnc1`, the call was inactive.

`O=C(N/N=C/C1C(c2ccccc2)C1(Cl)Cl)c1cccc(Cl)c1` (centres undefined): the result was inactive.

As for `O=C(N/N=C/c1ccc(Cl)cc1Cl)c1cccc(F)c1`, the call was inactive.

With `O=C(N/N=C/C1CC=CCC1)c1ccc(Cl)cc1O` (centres undefined), the result was inactive.

On to `N#CC(CC(=O)c1ccc(F)cc1)c1ccc2c(c1)OCO2` (centres undefined), for which the result was inactive.

Regarding `C/C(=N\NC(=S)Nc1ccc(F)cc1)c1ccc2c(c1)OCCO2`, the result was inactive.

For `C(=N\c1nc2ccccc2n1CCN1CCCCC1)/c1cccs1`, the compound was classed as inactive.

As to `Cc1cccc(C(=O)Nc2nnc(Cc3c[nH]c4ccccc34)s2)c1`, the compound was called inactive.

For `CC1CN(C(=O)CCc2ccccc2)C(C)CN1C(=O)CCc1ccccc1` (centres undefined), the result was inactive.

Take `Cc1cccc(OCCSCc2nc3ccccc3[nH]2)c1`: the result was inactive.

For the compound `Cc1ccc(Cn2cnc3ccccc32)cc1`, the outcome was inactive.

On to `Cc1ccc(-c2nnc(SCC(=O)N3CCCc4ccccc43)n2N)cc1`, for which the call was inactive.

On to `Clc1ccc(-c2cnc3n2CCC3)cc1`, for which the result was inactive.

`O=[N+]([O-])c1ccc(N2CCN(CCOc3nonc3-c3ccccc3)CC2)c(Cl)c1`: the result was inactive.

`Cc1occc1C(=O)n1cnc2ccccc21`: the outcome was inactive.

Take `Nc1c(-c2ccccc2Cl)cnn1-c1cccc([N+](=O)[O-])c1`: the compound was classed as inactive.

Take `C=C(C)C1Cc2cc3ccc(=O)oc3cc2O1` (centres undefined): the compound was classed as inactive.

Take `CCOC(=O)C1=C(C)N(CCO)C(=O)NC1c1cccc(O)c1` (centres undefined): the compound was classed as inactive.

As for `O=c1c2ccccc2nnn1Cc1ccccn1`, the compound was called inactive.

Consider `Cc1cc(C)c(C#N)c(SCC(O)CS(=O)(=O)Cc2ccccc2)n1` (centres undefined), for which the result was inactive.

`Cc1ccc(N=Nc2ccc(O)c(/C=N\NC(=O)c3ccc(N)cc3)c2)cc1C`: the compound was classed as inactive.

As for `Nc1nnc(CC(=O)N/N=C\c2cc([N+](=O)[O-])ccc2O)s1`, the compound was called inactive.

On to `Cc1cc(/C=N/NC(=O)c2cccc([N+](=O)[O-])c2)c(C)n1-c1ccc(Cl)cc1Cl`, for which the result was inactive.

Regarding `Cc1cc(C(=O)N/N=C/c2cc(Br)cc(Br)c2OC(=O)c2ccccc2)n[nH]1`, the compound was classed as inactive.

In the case of `C/C(=N\NC(=O)C1CC1c1ccccc1)c1cccc([N+](=O)[O-])c1` (centres undefined), the compound was called inactive.

As to `Cc1ccc2cccc(Oc3ncnc4scc(-c5ccccc5)c34)c2n1`, the outcome was inactive.

Consider `CN(C)c1ccnc(-n2cccc2/C=N/OCc2ccccc2)c1C#N`, for which the compound was called inactive.

In the case of `COc1ccc(OC)c(NC(=O)c2cc3c(Cl)nc4ccccc4c3s2)c1`, the result was inactive.

For the compound `Cc1ccc(C)c(C(=O)NCc2ccncc2)c1`, the compound was classed as inactive.

Regarding `COc1ccc(CN=C2Nc3ccccc3CS2)cc1`, the result was inactive.

On to `O=c1c2cc(Br)ccc2nc(-c2ccccc2)n1O`, for which the outcome was inactive.

`CN1CCCC(OC(=O)c2ccc(Cl)cc2)C1` (centres undefined): the call was inactive.

As to `NC(=S)c1cc2ccc(O)cc2oc1=O`, the compound was classed as inactive.

On to `OCCCNc1nc(-c2ccc(Cl)cc2)nnc1-c1ccc(Br)cc1`, for which the result was inactive.

Consider `CCn1c(CNC(=O)COc2ccc(C(C)C)cc2)nnc1SCC(=O)Nc1ccccc1`, for which the call was inactive.

As for `FC(F)(F)c1cc(C(F)(F)F)c2ccc(Oc3ccccc3)nc2n1`, the result was inactive.

For `Cc1cc(C)c2c(c1)NC(=O)C2(O)CC(=O)c1cccs1` (centres undefined), the outcome was inactive.
